# About 250 (12%) of roughly 2,000 compounds were called active. No stated cut-off is given here; in the data, active means hERG blockade below about -20% or above about 20%; inactive means in between. Many of the other results were omitted from the sample, so actives are more common in it than they were.
# Target: Voltage-gated inwardly rectifying potassium channel KCNH2 (Homo sapiens) (UniProt Q12809)
# Assay: modulators of KCNH2 ion channel function, cellular (AID 376);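 further: 0% = buffer alone and 100% = reference blocker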
# Conditions: hERG-expressing cells, channel activity single-concentration screen; concentration not given here
# Voltage-gated inwardly rectifying potassium channel KCNH2 (Homo sapiens), sequence (Q12809 whole entry, looked up): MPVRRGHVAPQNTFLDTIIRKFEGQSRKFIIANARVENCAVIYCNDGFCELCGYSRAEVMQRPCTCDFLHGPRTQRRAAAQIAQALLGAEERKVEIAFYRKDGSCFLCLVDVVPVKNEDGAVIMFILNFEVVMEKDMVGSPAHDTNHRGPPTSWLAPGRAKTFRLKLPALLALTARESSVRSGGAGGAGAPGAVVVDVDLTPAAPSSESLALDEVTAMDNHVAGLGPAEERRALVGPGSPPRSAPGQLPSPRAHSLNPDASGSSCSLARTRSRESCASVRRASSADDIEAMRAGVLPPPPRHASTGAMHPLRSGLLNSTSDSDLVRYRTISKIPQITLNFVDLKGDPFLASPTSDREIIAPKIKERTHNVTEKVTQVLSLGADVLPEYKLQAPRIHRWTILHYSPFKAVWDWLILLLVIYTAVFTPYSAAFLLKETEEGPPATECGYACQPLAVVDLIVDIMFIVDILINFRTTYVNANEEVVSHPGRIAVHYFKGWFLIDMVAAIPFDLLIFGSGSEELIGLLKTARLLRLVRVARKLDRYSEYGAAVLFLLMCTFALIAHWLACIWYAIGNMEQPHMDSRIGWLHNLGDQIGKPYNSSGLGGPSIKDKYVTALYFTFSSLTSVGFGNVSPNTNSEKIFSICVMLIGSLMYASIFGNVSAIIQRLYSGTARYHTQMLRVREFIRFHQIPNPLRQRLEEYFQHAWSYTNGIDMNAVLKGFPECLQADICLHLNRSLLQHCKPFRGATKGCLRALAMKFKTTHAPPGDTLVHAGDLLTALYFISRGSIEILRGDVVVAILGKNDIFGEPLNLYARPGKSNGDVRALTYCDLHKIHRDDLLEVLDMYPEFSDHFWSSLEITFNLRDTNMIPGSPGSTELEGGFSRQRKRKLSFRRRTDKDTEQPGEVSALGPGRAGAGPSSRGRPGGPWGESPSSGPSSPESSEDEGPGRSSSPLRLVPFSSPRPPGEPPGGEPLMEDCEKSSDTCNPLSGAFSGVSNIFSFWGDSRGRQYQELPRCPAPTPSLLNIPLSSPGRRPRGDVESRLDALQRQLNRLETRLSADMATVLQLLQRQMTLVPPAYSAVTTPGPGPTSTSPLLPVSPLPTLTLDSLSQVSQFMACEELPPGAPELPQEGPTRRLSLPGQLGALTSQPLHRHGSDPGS
row,Compound,hERG blockade
1,Cc1ccc(N2CCN(CCC(=O)O)CC2)cc1,-0.109% (inactive)
2,FC(F)(F)c1cccc(-c2nc3nc(Cl)c(Cl)nc3[nH]2)c1,-24% (active)
3,CN(C)CCCNc1ncnc2nc[nH]c12,3.18% (inactive)
4,CC1(C(=O)O)CCCC1C(=O)O (stereo not drawn),0.951% (inactive)
5,O=C1C(=O)c2ccccc2C(O)=C1C(C1=C(O)c2ccccc2C(=O)C1=O)c1ccc(Cl)cc1,17.5% (inactive)
6,CN1CCCC1c1cccnc1.O=C(O)c1ccccc1O.O=C([OH2+])c1ccccc1O.O=C([OH2+])c1ccccc1O.O=C([OH2+])c1ccccc1O.[Cu+2] (stereo not drawn),26% (active)
7,CC(C)(C)c1ccc(CN2CCN(C(c3ccccc3)c3ccc(Cl)cc3)CC2)cc1 (stereo not drawn),23.1% (active)
8,CN(C)c1ncnc2c1ncn2CCn1cnc2c(N(C)C)ncnc21,-12.5% (inactive)
9,Cn1c(=O)c2[nH]c(CCCCC(=O)O)nc2n(C)c1=O,-14.9% (inactive)
10,c1ccc([P+](CC[P+](c2ccccc2)(c2ccccc2)c2ccccc2)(c2ccccc2)c2ccccc2)cc1,11.7% (inactive)
11,O=C1CC2OCC=C3CN4CCC5(C(=O)O)C(N1)C2C3CC45 (stereo not drawn),-10.2% (inactive)
12,Clc1ccc(CSc2ncnc3c2ncn3C2CCCCO2)cc1 (stereo not drawn),24.5% (active)
13,CC(C)(N=NC(C)(C)C(=N)N)C(=N)N,63.7% (active)
14,O=c1ccnc(SCc2ccc(Cl)cc2)[nH]1,-3.26% (inactive)
15,CN1CCN(CCCBr)CC1,25.3% (active)
16,NN(CC(=O)O)CC(=O)O,0.375% (inactive)
17,CN(C)Cc1ccc(-c2cc3onc(-c4ccccc4)c3c(=O)n2C)cc1,10.3% (inactive)
18,O=C(O)c1c(Br)c(Br)c(Br)c(Br)c1C1c2ccc(O)cc2Oc2cc(O)ccc21,2.46% (inactive)
19,CN(C)c1ccc(C(=C2C=CC(=[N+](C)C)C=C2)c2c(O)c(S(=O)(=O)[O-])cc3cc(S(=O)(=O)O)ccc23)cc1,8.17% (inactive)
20,Clc1ccc(CN2CCCN(Cc3ccc(Cl)cc3)C2c2cc3ccccc3c3ccccc23)cc1,-5.92% (inactive)
21,CC1(CCC(=O)OC2CCCCC2)OCCO1,-7.92% (inactive)
22,Cc1ccc(S(=O)(=O)NC(=O)OC23COCN2COC3)cc1,-18.8% (inactive)
23,O=S(=O)(c1ccc2ccccc2c1)N1CCN(S(=O)(=O)c2ccc3ccccc3c2)CC1,-1.84% (inactive)
24,OCCCN=C1CCCCC1,13.3% (inactive)
25,NS(=O)(=O)c1ccc(N=Nc2c[nH]c(=O)c(O)c2)cc1,14% (inactive)

row,Compound,hERG blockade
1,CN(C)Cc1cc(C(C)(C)C)ccc1-c1ccc(C(C)(C)C)cc1CN(C)C,17.8% (inactive)
2,O=C(O)C(Sc1ccc(Cl)cc1)Sc1ccc(Cl)cc1,-7.17% (inactive)
3,CN(C)CCCN1c2ccc3ccccc3c2Sc2cccc(Cl)c21,30.4% (active)
4,O=C(O)C(Cc1ccccc1)Cc1ccccc1,-4.1% (inactive)
5,Cn1ncc2c(NCCc3ccccc3)nc(Cl)nc21,10% (inactive)
6,COc1cc2c3cc1Oc1cc(ccc1O)CC1c4c(cc(OC)c(O)c4Oc4ccc(cc4)CC3[N+](C)(C)CC2)CC[N+]1(C)C (stereo not drawn),11.2% (inactive)
7,O=C(O)c1ccncc1.O=C(O)c1ccncc1.[Cl][Pt]([Cl])([Cl])[Cl],16.7% (inactive)
8,CN(C)CCn1c(CO)nc2c1c(=O)n(C)c(=O)n2C,-1.57% (inactive)
9,Nc1nc2c(ncn2C2C=CC(CO)C2)c(=O)[nH]1 (stereo not drawn),1.77% (inactive)
10,Nc1nc2c(ncn2C2CCC(CO)O2)c(=O)n1C(=O)c1ccccc1 (stereo not drawn),-28.6% (active)
11,Cc1cccc(C(=O)O)c1CC1NCCC2c3ccccc3NC12 (stereo not drawn),32.1% (active)
12,CC1(C)SC2C(C(=O)O)N=C(Cc3ccccc3)N2C1C(=O)O (stereo not drawn),4.53% (inactive)
13,O=C(O)c1ccccc1CN1CCCC(C(=O)O)C1 (stereo not drawn),-4.8% (inactive)
14,Nc1nc(Cl)cc(NCCO)n1,-8.52% (inactive)
15,ON(CCc1ccncc1)Cc1ccccc1,-10.6% (inactive)
16,O=C(NN=Cc1ccc2c(c1)CCC2)c1ccccc1O,7.38% (inactive)
17,O=C(O)Cn1ccnc1[N+](=O)[O-],-10.9% (inactive)
18,CCC(CN(C)C)C(=O)c1ccco1 (stereo not drawn),5.17% (inactive)
19,CC(C)C(=O)Cc1ccc2ccccc2n1,-1.76% (inactive)
20,O=C1c2ccccc2C(=O)c2c(Nc3cc4c5c(ccc6c7ccc8c9c(cc(Nc%10cccc%11c%10C(=O)c%10ccccc%10C%11=O)c(c3c56)c97)-c3ccccc3C8=O)C(=O)c3ccccc3-4)cccc21,34.1% (active)
21,Nc1ccc(S(=O)(=O)NCc2nccs2)cc1,17.3% (inactive)
22,CC1(C)SC2C(NC(=O)Cc3ccccc3)C(=O)N2C1C(=O)O (stereo not drawn),1.04% (inactive)
23,CN(C)CCC=C1c2ccccc2C=Cc2ccccc21,15.1% (inactive)
24,CC(=O)C=NCC(=O)O,-0.567% (inactive)
25,Cn1c(=O)c2c(nc(C(=N)SCC(=O)O)n2C)n(C)c1=O,13.2% (inactive)

row,Compound,hERG blockade
1,N=C1C(O)C2(I)c3ccccc3N3C(=N)C(O)C4c5ccccc5N1C4C32 (stereo not drawn),35.8% (active)
2,N=c1nc(N)nc(N)n1-c1ccc(S(N)(=O)=O)cc1,-2.11% (inactive)
3,NS(=O)(=O)c1ccc(N=Nc2ccc[nH]c2=O)cc1,16% (inactive)
4,Nc1ncnc2c1ncn2C1OC(CO)C(O)C1N (stereo not drawn),13.4% (inactive)
5,CC(CO)(CO)N=Cc1cc(I)cc(I)c1O,5% (inactive)
6,NS(=O)(=O)c1ccc(N=Nc2ncccc2O)cc1,17.7% (inactive)
7,O=S(=O)(O)c1cc(N=[N+]([O-])c2cc(S(=O)(=O)O)c3ccccc3c2)cc2ccccc12,20.3% (active)
8,CC12CCC(=O)C=C1CCC1C2CCC2(C)C(C(=O)Cn3cnc4c(=S)nc[nH]c43)CCC12 (stereo not drawn),12.1% (inactive)
9,CN(C)CC(O)c1ccc(Cl)c2ccccc12 (stereo not drawn),28.3% (active)
10,O=C(C[n+]1ccc2ccccc2c1)c1ccc2ccc3ccccc3c2c1,37.2% (active)
11,NC(=O)SCC(=O)Nc1ccc2ncccc2c1,8.17% (inactive)
12,O=C(O)c1cc(-c2ccc(-c3ccc(-c4cc(C(=O)O)c5cc(Cl)ccc5n4)cc3)cc2)nc2ccc(Cl)cc12,-1.3% (inactive)
13,Cc1ccc(S(=O)(=O)OC2CCN(C)CC2)cc1,-11.1% (inactive)
14,CN(C)CN1C(=O)SC(=C2C(=O)N(CN(C)C)c3ccccc32)C1=O,-4.39% (inactive)
15,CN(C)CCCN1CCC2(CCC(C(C)(C)C)CC2)CC1,11.2% (inactive)
16,O=C1C=CC(=Nc2cccc3c(N=C4C=CC(=O)O4)cccc23)O1,-12% (inactive)
17,O=C1Nc2ccccc2C1=Nc1cccc2ncccc12,-1.09% (inactive)
18,N#CC(=CNc1ccccn1)C(=O)c1ccco1,-1.1% (inactive)
19,O=C1CNCCCN2CCN(CCCNCC(=O)Nc3ccc(cc3)S(=O)(=O)c3ccc(cc3)NC(=O)CNCCCN3CCN(CCCNCC(=O)Nc4ccc(cc4)S(=O)(=O)c4ccc(cc4)N1)CC3)CC2,5.8% (inactive)
20,Cn1c(=O)c2[nH]c(CCNC(=O)c3ccccc3)nc2n(C)c1=O,-14% (inactive)
21,Nc1nc(N)c2nn(-c3ccc(C(=O)O)cc3)nc2n1,14.6% (inactive)
22,O=[N+]([O-])c1ccc(C(Nc2ccccc2)c2ccc3cccnc3c2O)cc1 (stereo not drawn),11.2% (inactive)
23,CC(CCC(=O)O)C1CCC2C3CCC4CC(O)CCC4(C)C3CCC12C (stereo not drawn),5.62% (inactive)
24,Nc1ccccc1SCc1csc(-c2ccc(Cl)cc2)n1,4.83% (inactive)
25,Nc1ccc2[nH]cc(CCC(=O)O)c2c1,1.56% (inactive)

row,Compound,hERG blockade
1,Nc1nc(Cc2ccccc2)nc(Cc2ccccc2)c1-c1ccccc1,29% (active)
2,Cn1c(=O)c2[nH]c(CS(=O)(=O)Cc3nc4c([nH]3)c(=O)n(C)c(=O)n4C)nc2n(C)c1=O,-2.72% (inactive)
3,N=C(N)SCc1nc(-c2ccc(Cl)cc2)no1,-25.1% (active)
4,CC(C)=CCNc1ncnc2nc[nH]c12,-6.5% (inactive)
5,O=C(O)CSCCc1ccccc1,5.62% (inactive)
6,COc1ccc2ccccc2c1C=CC(=O)c1ccccc1,-1.69% (inactive)
7,COC(=O)c1cc(-c2ccc3ccccc3c2)[nH]c(=O)c1C#N,2.57% (inactive)
8,Oc1ccccc1CNCc1ccccc1O,23.5% (active)
9,OCCCNCc1ccncc1,-7.86% (inactive)
10,c1ccc(CN2CCC3(CC2)SSC2(CCN(Cc4ccccc4)CC2)SS3)cc1,1.07% (inactive)
11,CC1CCC(O)(C(C)(C(=O)O)c2ccccc2)CC1 (stereo not drawn),5.36% (inactive)
12,CN(C)CCCN=c1c2ccccc2n(C)c2[nH]c(=O)n(C)c(=O)c12,54.8% (active)
13,Nc1ncnc2c1ncn2C1OC(C(=O)OCCO)C(O)C1O (stereo not drawn),1.37% (inactive)
14,O=[N+]([O-])c1cc(Cl)cc2c1nc(NCCO)c1ccccc12,38% (active)
15,Cc1ncc(CSc2ccccc2N)c(CO)c1O,-7.6% (inactive)
16,CC1=CC(C2C(=NO)C=C(C)CC2(C)C)C(O)C(C)(C)C1 (stereo not drawn),2.54% (inactive)
17,CC12CCC(=O)C=C1CCC1C2CCC2(C)C(C(=O)COS(=O)(=O)c3ccc(Br)cc3)CCC12 (stereo not drawn),17% (inactive)
18,CN1CCCCC1CCN1CCCCC1 (stereo not drawn),1.07% (inactive)
19,CN(CC(=O)O)Cc1c(O)c(Cl)cc(Cl)c1Cl,-16.4% (inactive)
20,NS(=O)(=O)c1cc(C(=O)O)c(Cl)c([N+](=O)[O-])c1Cl,-6.38% (inactive)
21,O=C(CC(=O)c1ccncc1)c1ccccc1,10.3% (inactive)
22,CC(C)(C)c1c2c(c(C(C)(C)C)c3c1OCN(Cc1ccccc1)C3)OCN(Cc1ccccc1)C2,23.8% (active)
23,CCCCN1CSC(=S)N(Cc2ccccc2)C1,13.4% (inactive)
